Measurements taken from PubChem BioAssay AID2401 (Southern Research Specialized Biocontainment Screening …, 2010).
The campaign covered roughly 2,200 compounds. About 530 (24%) were called active.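 How the source made its calls: active means inhibition above a set limit at one or more concentrations of the dose series; inactive means inhibition under that limit at every dose.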 Only a sample is shown. Potency and affinity values are given separately.

Assay: nmpC-GFP reporter counter-screen in S. Typhimurium, dose response, counter-screen for PhoP regulon inhibitor project, Salmonella Typhimurium, GFP fluorescence (AID 2401);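 further: S. typhimurium with Mg-insensitive nmpC-GFP reporter grown at 10 µM Mg2+; drop in reporter fluorescence reflects general culture growth inhibition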
Conditions: 4 h; series mostly up to 150 µM; inhibition: at the top concentration

Row | Compound | inhibition
1 | c1ccc(Nc2nc3ccccc3[nH]2)nc1 | -16.9% (inactive)
2 | CC(=O)Nc1cccc(-c2csc(Nc3ccccn3)n2)c1 | 12.4% (inactive)
3 | Clc1ccc(Cn2ncc3c(NCc4ccco4)ncnc32)c(Cl)c1 | -19.8% (inactive)
4 | Cc1nc2cc(NC(=O)N3CCN(c4ccccn4)CC3)ccc2o1 | -9.97% (inactive)
5 | CC(C)N(Cc1nc(-c2ccccc2)no1)C(=O)CN(C)S(=O)(=O)c1ccccc1 | -27.9% (inactive)
6 | COc1ccccc1NCCC(=O)OCC(=O)NC1CCCCCC1 | 1.86% (inactive)
7 | Cc1ccc(NC(=O)CO/N=C(\N)c2nonc2N)cc1 | -22.7% (inactive)
8 | O=c1cc(CSc2nc(NCc3ccccc3)c3ccccc3n2)nc2ccc(Cl)cn12 | -29.7% (inactive)
9 | N/C(=N\OC(=O)N1c2ccccc2Sc2ccccc21)c1ccccc1 | 3.91% (inactive)
10 | Cc1cc(C)cc(OC(=O)CS(=O)c2ccc(C(F)(F)F)cc2[N+](=O)[O-])c1 (centres undefined) | -12.9% (inactive)
11 | CCCOc1ccc(/C=N/O)cc1 | -22.8% (inactive)
12 | C=C(C)C1Cc2cc3ccc(=O)oc3cc2O1 (centres undefined) | -20.6% (inactive)
13 | CCOc1cc(C2Nc3cccc4cccc(c34)N2)ccc1O | 14.6% (inactive)
14 | CC(=O)N/N=C/c1ccc(OCCOc2ccc(Br)cc2)cc1 | -12.3% (inactive)
15 | COC(=O)CCC(=O)Nc1ccc(OC)cc1 | -5.35% (inactive)
16 | COc1cccc(-n2c(SCc3cc(=O)oc4cc(O)c(O)cc34)nc3ccccc3c2=O)c1 | 13.4% (inactive)
17 | O=C(Cn1cnc2scc(-c3ccccc3)c2c1=O)N1CCOCC1 | -6.08% (inactive)
18 | COc1ccccc1Nc1nc(-c2c(C)[nH]c3ccccc23)cs1 | 32.7% (inactive)
19 | N#Cc1c(N)n[nH]c1-c1cc2c([nH]1)CCCC2 | -26.1% (inactive)
20 | Cc1ccc(CNC(=O)Nc2cccs2)cc1 | -6.52% (inactive)
21 | CCc1cccc2c(C#N)cn(CC(=O)NCCOC)c12 | -28.3% (inactive)
22 | Cc1nc(N2CCN(Cc3ccccc3)CC2)nc2c1C(=O)CC(C)C2 (centres undefined) | -10% (inactive)
23 | O=C(OCCN1C(=O)c2ccccc2C1=O)c1ccc(S(=O)(=O)N2CCCCCC2)cc1 | 6.73% (inactive)

Row | Compound | inhibition
24 | Cc1cc(C)n(-c2ccc(C(=O)OCC(=O)Nc3ccc([N+](=O)[O-])cc3)cc2)n1 | -6.55% (inactive)
25 | COc1ccc(/C=C2\CN(Cc3ccccc3)C/C(=C\c3ccc(OC)cc3)C2=O)cc1 | 2.16% (inactive)
26 | N/C(=N\OC(=O)Nc1ccc(Cl)cc1)c1ncc(C(F)(F)F)cc1Cl | -13.7% (inactive)
27 | COc1cccc(C=NCC(C)N=Cc2cccc(OC)c2O)c1O (centres undefined) | 6.34% (inactive)
28 | Cn1c(CO)cnc1SCc1ccc([N+](=O)[O-])cc1 | -31.8% (inactive)
29 | Cc1nn(-c2ccccc2)c2sc(-c3n[nH]c(=S)o3)cc12 | -18% (inactive)
30 | COc1ccc(C(=O)NC(=S)NCc2ccc(-c3nc4ccccc4o3)cc2)cc1OC | -29.8% (inactive)
31 | O=C1NC(c2ccc3c(c2)OCO3)Oc2ccccc21 (centres undefined) | -11.5% (inactive)
32 | O=C(O)CCC(=O)NCC1OCCc2ccccc21 (centres undefined) | -11.9% (inactive)
33 | C=CCNc1nnc(Cl)c2ccccc12 | -3.69% (inactive)
34 | CCCCCCCCOC(=O)C1=C(C)Nc2nnnn2C1c1cccs1 (centres undefined) | 6.8% (inactive)
35 | CCOC(=O)c1c(/N=C/c2ccc(O)cc2O)sc2c1CCC2 | 9.86% (inactive)
36 | O=C(c1ccc(Cl)cc1Cl)C1(n2cncn2)Oc2ccccc2C1O (centres undefined) | 20.3% (inactive)
37 | O=C(CCN1CCN(c2ccc(F)cc2)CC1)Nc1ccccc1F | -8.75% (inactive)
38 | Cc1sc(NC(=O)c2ccco2)c(CN2CCN(c3ccc(F)cc3)CC2)c1C | 9.11% (inactive)
39 | CCOC(=O)c1cc2sc(C)cc2n1CC(=O)NCc1ccc(F)cc1 | -16.9% (inactive)
40 | CC(C(=O)Nc1cc([N+](=O)[O-])ccc1Cl)N1CCN(c2ccccc2O)CC1 (centres undefined) | -10.1% (inactive)
41 | CC(C)NC(=O)/C(=N\O)c1ccccc1 | -6.42% (inactive)
42 | CCOC(=O)C(/C=C(\C#N)C(=O)OCC)=C(/N)N1CCN(c2c(C)cccc2C)CC1 | -4.43% (inactive)
43 | O=[N+]([O-])c1ccc(NCCCNS(=O)(=O)c2ccccc2)c(Cl)c1 | -16.6% (inactive)
44 | O=S(=O)(Nc1cc(Sc2ncn[nH]2)c(O)c2ccccc12)c1ccccc1 | 19.9% (inactive)
45 | Nc1c(-c2ccccc2)cnn1-c1cccc([N+](=O)[O-])c1 | -14.3% (inactive)
46 | CCC(Sc1ncccc1C(=O)OC(C)C)C(=O)N1CCOCC1 (centres undefined) | -11.1% (inactive)

Row | Compound | inhibition
47 | Cc1ccc(C)n1-c1cc(S(=O)(=O)N2CCOCC2)ccc1N1CCCC1 | -26.3% (inactive)
48 | Cc1cc(Nc2ccccc2F)n2ncnc2n1 | -16.8% (inactive)
49 | N#Cc1ccc(CSc2nnc(-c3ccncc3)n2CCc2ccccc2)cc1 | -14.9% (inactive)
50 | C/C(=N\NC(=O)c1ccccc1)c1ccc2c(c1)OCO2 | 7.65% (inactive)
51 | O=C(NN=C1CCN(Cc2ccccc2)CC1)c1cc2ccccc2cc1O | 22.1% (inactive)
52 | CN(C(=S)Nc1ccc(Oc2ccccc2)cc1)c1ccc(O)cc1 | -25.9% (inactive)
53 | CC(C)Cn1c(-c2ccccc2)nc2ccccc2c1=O | 15% (inactive)
54 | COC(=O)c1c(C(=O)OC)c(-c2cccc(C)c2)n2c1CS(=O)(=O)C2 | -17.4% (inactive)
55 | NC(=NCCc1c[nH]c2ccccc12)NC(=O)c1ccc(F)cc1 | 11% (inactive)
56 | CC1CCN(c2ccc(NC(=S)NC(=O)c3ccc(-c4cccc([N+](=O)[O-])c4)o3)cc2)CC1 | -4.01% (inactive)
57 | CCOc1ccc(-c2noc(CCCC(N)=O)n2)cc1OC | -19.5% (inactive)
58 | O=C(CNC(=O)c1ccco1)OCC(=O)c1ccc2c(c1)CCCC2 | 6.89% (inactive)
59 | C/C(=N\n1nnnc1Nc1ccccc1)c1ccc(N)cc1 | -25.1% (inactive)
60 | COc1ccc(NC(=O)CSc2nc(C)cs2)cc1OC | -40.4% (inactive)
61 | c1ccc(CCNc2nc3ccccc3s2)cc1 | 2.79% (inactive)
62 | Cc1cc(NC(=O)c2cnn3cccnc23)no1 | 18.4% (inactive)
63 | COc1ccc(-c2ccc(-c3noc(-c4cccs4)n3)c(OC)n2)cc1 | 18.1% (inactive)
64 | COc1ccc(NC(C)C(=O)Nc2ccc(C(C)(C)C)cc2)cc1Cl (centres undefined) | -15.3% (inactive)
65 | CC1CCCCN1CCNS(=O)(=O)c1ccc2c(c1)oc(=O)n2C (centres undefined) | -11.4% (inactive)
66 | Cc1ccccc1-n1nnnc1Sc1nnnn1-c1ccccc1 | -1.79% (inactive)
67 | C=CCn1c(SCc2c(C(=O)OC)sc(N)c2C(=O)OC)nnc1-c1ccc(Cl)cc1 | -13.2% (inactive)
68 | CSCCC(NC(=O)c1cccc(C)c1)C(=O)OCC(=O)NC(=O)c1cccn1C (centres undefined) | 2.31% (inactive)
69 | COc1ccc(-c2cc(C(=O)O)[nH]n2)cc1OC | -13.4% (inactive)

Row | Compound | inhibition
70 | O=C(O)CCc1nn2c3ccccc3n(CC(=O)c3ccccc3)c2nc1=O | -11% (inactive)
71 | COc1ccccc1/C=C1\CCCC2=C1Nc1nnnn1C2c1ccccc1OC (centres undefined) | 29.8% (inactive)
72 | CCN(CC(=O)N1CCN(Cc2ccccc2)CC1)S(=O)(=O)c1ccc(F)cc1 | -13.4% (inactive)
73 | S=C(Nc1cccc(Cl)c1)Nc1cccc2cnccc12 | -44.4% (inactive)
74 | S=C(NCc1cccnc1)Nc1ccc(Cl)cc1 | 15.7% (inactive)
75 | CSC(=NS(=O)(=O)c1ccccc1)SC | 23.7% (inactive)
76 | CCN(CC)c1ccc(/C=C(\C#N)C(=O)NCc2ccco2)cc1 | -62.5% (inactive)
77 | CCOC(=O)C1=C(C)NC(=O)NC1c1c(OCC(=O)N2CCCCC2)ccc2ccccc12 (centres undefined) | -25.8% (inactive)
78 | O=C(NCCSCc1ccccc1)c1ccc(F)cc1 | 3.46% (inactive)
79 | CCOc1ccc(-c2nnc(NC(=O)CCCOc3cccc(C)c3)o2)cc1 | -5.93% (inactive)
80 | COc1ccc(Br)cc1C(=O)NCc1cccnc1 | 13.7% (inactive)
81 | C=CCNc1sc(C(=O)c2ccc(C)cc2)c(N)c1C#N | -15.5% (inactive)
82 | Cc1ccc(C(=O)NCC(=O)OCC(=O)N2CCCc3ccccc32)cc1 | -6.03% (inactive)
83 | CCC(OC(=O)C(NC(=O)c1ccccc1)c1ccccc1)C(=O)Nc1cc(C)on1 (centres undefined) | 10.2% (inactive)
84 | COc1ccc(-c2nnc(SCC(=O)NCc3ccco3)o2)cc1 | -20.6% (inactive)
85 | CCn1c(SCC(=O)N2CCCCC2)nc(O)cc1=O | -20.9% (inactive)
86 | CC(=O)N1C(=O)C2(C(C#N)=C(N)Oc3c2c(C)nn3-c2ccccc2)c2ccccc21 (centres undefined) | 0.59% (inactive)
87 | Oc1ccc(N2CCN(Cc3ccc(OCCCN4CCCCC4)cc3)CC2)cc1 | -15.5% (inactive)
88 | O=C(COC(=O)/C=C/c1ccco1)Nc1cccc([N+](=O)[O-])c1 | -25.8% (inactive)
89 | CCc1c(C)c2cc(Cl)c(O)c(CN(C)C)c2oc1=O | -22% (inactive)
90 | Cc1[nH]c2ccccc2c1/C=N/Nc1ccc(F)cc1F | 10.1% (inactive)
91 | COc1ccc(-c2[nH]ncc2/C=C(\C#N)C(=O)NC2CC2)cc1 | -31.2% (inactive)
92 | N#Cc1nc(Cc2cccc3ccccc23)oc1NCCCN1CCOCC1 | 17.1% (inactive)

Row | Compound | inhibition
93 | CCCSc1ncc(Cl)c(C(=O)Nc2ccc(S(=O)(=O)N3CC(C)OC(C)C3)cc2)n1 (centres undefined) | -12.1% (inactive)
94 | CCn1nc(C(=O)NCc2ccco2)c(Cl)c1Cl | -30.1% (inactive)
95 | CCN(CC)Cc1c[nH]c2c(C(=O)OC)cccc12 | -12.2% (inactive)
96 | Cc1ccccc1Cn1nc(C)c(NC(=O)c2noc3c2CCc2ccccc2-3)c1C | -14.1% (inactive)
97 | c1nc(N2CCC3(CC2)OCCO3)c2c3c(sc2n1)CCCC3 | -10.8% (inactive)
98 | COCCSc1ccccc1C(=O)NCC1CCCO1 (centres undefined) | -29.7% (inactive)
99 | COc1ccccc1Nc1nc(NCc2ccco2)c2ccccc2n1 | -22.9% (inactive)
100 | CCCOc1ccc(C2NC(=S)NC(c3ccccc3)=C2C(=O)Nc2ccc(C)cc2)cc1OC (centres undefined) | 4.38% (inactive)
101 | N#Cc1nc(-c2cccs2)oc1NCCCN1CCOCC1 | 13.9% (inactive)
102 | COc1ccc(C)cc1NC(=O)C(Sc1nnc(-c2ccncc2)n1-c1ccc(Cl)cc1)c1ccccc1 (centres undefined) | -2.56% (inactive)
103 | COc1ccc(OC)c(/C=N/NC(=O)Cc2nc3ccccc3[nH]2)c1 | 7.93% (inactive)
104 | Cc1ccc(/C=N/NC(=O)Cn2cnc3ccccc32)o1 | -30.2% (inactive)
105 | C=CCn1c(SCCOc2ccc(OC)cc2)nnc1C(C)NC(=O)c1ccc(OC)cc1 (centres undefined) | -26.5% (inactive)
106 | O=C(CSCc1nc2ccccc2[nH]1)Nc1ccc2ccccc2c1 | 17.2% (inactive)
107 | CC(Cl)C(=O)NNc1cccc(Cl)n1 (centres undefined) | -22.7% (inactive)
108 | O=S(=O)(c1ccc2c(c1)OCCO2)N1CCN(c2cccc(Cl)c2)CC1 | -27.1% (inactive)
109 | O=C(CSc1ncn[nH]1)Nc1cccc2ccccc12 | -9.1% (inactive)
110 | COc1ccc(Oc2ccccc2/C=N/O)cc1 | -16.1% (inactive)
111 | CCCNC(=O)CN(C1CCCCC1)S(C)(=O)=O | 4.77% (inactive)
112 | Cc1nnc(SC(C)C(=O)Nc2ccc(S(=O)(=O)N3CCCCCC3)cc2)s1 (centres undefined) | -20.9% (inactive)
113 | O=S(=O)(/N=C(/Nc1cccc2ccccc12)c1ccccc1)c1cccs1 | -14.4% (inactive)
114 | COc1ccc(-c2ccccc2)cc1NCc1ccccc1C | -21.2% (inactive)
